Molecular target: AgAbp1
Assay: SPOT peptide array binding signal intensity (averaged, normalized) (arbitrary units (background-subtracted, floor 0; scale differs between SH3 domains)); higher = stronger binding of the SH3 domain to the peptide
Procedure: (§1)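 GST-tagged SH3 domains from S. cerevisiae (Sc), A. gossypii (Ag), C. albicans (Ca) and S. pombe (Sp) were incubated at 10 ug/ml overnight at 4 C on cellulose SPOT membranes carrying 292 synthetic 15-mer peptides mined from the S. cerevisiae proteome (cysteines replaced by serines). Binding was detected with anti-GST antibody, HRP secondary and chemiluminescence, quantified with Genespotter, and reported as normalized spot intensities averaged over biological replicates.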

Binder	SPOT peptide array binding signal intensity
LYKRKPILLPDPKPL	30.5

Molecular target: AgBbc1
Assay: as above
Procedure: as §1

Binder	SPOT peptide array binding signal intensity
LYKRKPILLPDPKPL	≤ 0

Molecular target: AgBem1-D1
Assay: as above
Procedure: as §1

Binder	SPOT peptide array binding signal intensity
LYKRKPILLPDPKPL	≤ 0

Molecular target: AgBzz1-D1
Assay: as above
Procedure: as §1

Binder	SPOT peptide array binding signal intensity
LYKRKPILLPDPKPL	44

Molecular target: AgBzz1-D2
Assay: as above
Procedure: as §1

Binder	SPOT peptide array binding signal intensity
LYKRKPILLPDPKPL	70

Molecular target: AgCyk3
Assay: as above
Procedure: as §1

Binder	SPOT peptide array binding signal intensity
LYKRKPILLPDPKPL	≤ 0

Molecular target: AgFus1
Assay: as above
Procedure: as §1

Binder	SPOT peptide array binding signal intensity
LYKRKPILLPDPKPL	≤ 0

Molecular target: AgHof1
Assay: as above
Procedure: as §1

Binder	SPOT peptide array binding signal intensity
LYKRKPILLPDPKPL	11

Molecular target: AgHse1
Assay: as above
Procedure: as §1

Binder	SPOT peptide array binding signal intensity
LYKRKPILLPDPKPL	93

Molecular target: AgLsb1
Assay: as above
Procedure: as §1

Binder	SPOT peptide array binding signal intensity
LYKRKPILLPDPKPL	208

Molecular target: AgLsb4
Assay: as above
Procedure: as §1

Binder	SPOT peptide array binding signal intensity
LYKRKPILLPDPKPL	1.5

Molecular target: AgMyo5
Assay: as above
Procedure: as §1

Binder	SPOT peptide array binding signal intensity
LYKRKPILLPDPKPL	≤ 0

Molecular target: AgNbp2
Assay: as above
Procedure: as §1

Binder	SPOT peptide array binding signal intensity
LYKRKPILLPDPKPL	4.5

Molecular target: AgRvs167
Assay: as above
Procedure: as §1

Binder	SPOT peptide array binding signal intensity
LYKRKPILLPDPKPL	≤ 0

Molecular target: AgSho1
Assay: as above
Procedure: as §1

Binder	SPOT peptide array binding signal intensity
LYKRKPILLPDPKPL	≤ 0

Molecular target: AgSla1-D1-D2
Assay: as above
Procedure: as §1

Binder	SPOT peptide array binding signal intensity
LYKRKPILLPDPKPL	29

Molecular target: AgSla1-D3
Assay: as above
Procedure: as §1

Binder	SPOT peptide array binding signal intensity
LYKRKPILLPDPKPL	9

Molecular target: CaAbp1-D1
Assay: as above
Procedure: as §1

Binder	SPOT peptide array binding signal intensity
LYKRKPILLPDPKPL	292

Molecular target: CaAbp1-D2
Assay: as above
Procedure: as §1

Binder	SPOT peptide array binding signal intensity
LYKRKPILLPDPKPL	140

Molecular target: CaBbc1
Assay: as above
Procedure: as §1

Binder	SPOT peptide array binding signal intensity
LYKRKPILLPDPKPL	16.5

Molecular target: CaBem1-D1
Assay: as above
Procedure: as §1

Binder	SPOT peptide array binding signal intensity
LYKRKPILLPDPKPL	≤ 0

Molecular target: CaBzz1-D1
Assay: as above
Procedure: as §1

Binder	SPOT peptide array binding signal intensity
LYKRKPILLPDPKPL	150

Molecular target: CaBzz1-D2
Assay: as above
Procedure: as §1

Binder	SPOT peptide array binding signal intensity
LYKRKPILLPDPKPL	40.8

Molecular target: CaCyk3
Assay: as above
Procedure: as §1

Binder	SPOT peptide array binding signal intensity
LYKRKPILLPDPKPL	4

Molecular target: CaFus1
Assay: as above
Procedure: as §1

Binder	SPOT peptide array binding signal intensity
LYKRKPILLPDPKPL	39

Molecular target: CaHof1
Assay: as above
Procedure: as §1

Binder	SPOT peptide array binding signal intensity
LYKRKPILLPDPKPL	0.75

Molecular target: CaHse1
Assay: as above
Procedure: as §1

Binder	SPOT peptide array binding signal intensity
LYKRKPILLPDPKPL	≤ 0

Molecular target: CaLsb1
Assay: as above
Procedure: as §1

Binder	SPOT peptide array binding signal intensity
LYKRKPILLPDPKPL	228

Molecular target: CaLsb4
Assay: as above
Procedure: as §1

Binder	SPOT peptide array binding signal intensity
LYKRKPILLPDPKPL	≤ 0

Molecular target: CaMyo5
Assay: as above
Procedure: as §1

Binder	SPOT peptide array binding signal intensity
LYKRKPILLPDPKPL	≤ 0

From the supplement of paper PMC4466140
